Assay results taken from PubChem BioAssay (NCATS).
Values without a mark were called inactive. Records with an inconclusive call do not appear. A call without a number means that no potency is given here. Activity calls are given as the source filed them. Unless noted, the call rests on the fitted dose curve; in most records, active means well fitted curve in the direction sought with a large enough effect; inconclusive means small, poorly fitted or top-dose-only effect, or another doubt; inactive means no such curve, though single readings can be large; an effect the other way counts as inactive or inconclusive.

Legend:
[1] = target: Lysosomal acid glucosylceramidase (Homo sapiens) (UniProt P04062); assay: Glucocerebrosidase-p2 (AID 348; in the data active means potency below about 10 µM; further: potency means the concentration at half of the fitted maximal effect); settings: purified GBA, blue fluorogenic substrate, 40 min
Chain of Lysosomal acid glucosylceramidase (Homo sapiens) (P04062 whole entry, looked up): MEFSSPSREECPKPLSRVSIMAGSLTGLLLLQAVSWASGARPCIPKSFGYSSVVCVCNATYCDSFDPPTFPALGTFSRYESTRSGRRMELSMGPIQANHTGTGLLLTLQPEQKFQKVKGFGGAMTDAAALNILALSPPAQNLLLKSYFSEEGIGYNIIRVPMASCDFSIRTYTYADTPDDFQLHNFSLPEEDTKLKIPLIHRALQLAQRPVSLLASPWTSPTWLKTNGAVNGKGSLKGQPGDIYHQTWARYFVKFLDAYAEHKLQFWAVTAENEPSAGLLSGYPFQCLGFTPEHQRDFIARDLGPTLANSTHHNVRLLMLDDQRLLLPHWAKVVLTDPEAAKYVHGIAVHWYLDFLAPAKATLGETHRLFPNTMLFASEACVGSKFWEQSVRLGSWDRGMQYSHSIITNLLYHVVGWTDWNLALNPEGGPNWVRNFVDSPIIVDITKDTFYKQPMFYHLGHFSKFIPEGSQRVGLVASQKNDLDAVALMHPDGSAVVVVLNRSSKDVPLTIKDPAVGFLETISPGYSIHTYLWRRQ
In short: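 Normal human glucocerebrosidase (0.2 nM) with blue fluorogenic substrate (80 uM final) in citrate/phosphate pH 5.9 with 10mM sodium taurocholate, 0.01% tween-20; 40 min RT, NaOH/glycine stop; fluorescence Ex 365/Em 440; AC50 from a titration from 0.6 nM upwards.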

[2] = target: Cytochrome P450 1A2 (Homo sapiens) (UniProt P05177); assay: p450-cyp1a2 (AID 410; calls by dose curve; further: potency means the concentration at half of the fitted maximal effect); settings: recombinant CYP1A2, luciferin-ME demethylation, luminescence; series mostly up to 57 µM
Chain of Cytochrome P450 1A2 (Homo sapiens) (P05177 whole entry, looked up): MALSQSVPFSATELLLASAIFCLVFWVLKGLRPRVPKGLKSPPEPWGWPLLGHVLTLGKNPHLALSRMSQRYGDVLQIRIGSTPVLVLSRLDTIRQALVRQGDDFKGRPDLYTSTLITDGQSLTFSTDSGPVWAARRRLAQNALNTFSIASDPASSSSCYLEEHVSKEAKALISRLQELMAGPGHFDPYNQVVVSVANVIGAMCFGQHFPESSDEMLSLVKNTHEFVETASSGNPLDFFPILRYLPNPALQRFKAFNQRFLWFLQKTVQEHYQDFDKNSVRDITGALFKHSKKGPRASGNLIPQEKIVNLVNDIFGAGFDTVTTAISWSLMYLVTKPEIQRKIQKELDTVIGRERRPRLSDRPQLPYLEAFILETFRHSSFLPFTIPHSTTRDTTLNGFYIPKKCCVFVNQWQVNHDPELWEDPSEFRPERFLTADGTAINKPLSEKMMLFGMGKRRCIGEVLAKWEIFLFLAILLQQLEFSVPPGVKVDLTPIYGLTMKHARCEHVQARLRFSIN
In short: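 Luminescent demethylation readout: Luciferin-ME (100uM, equal to Km) turned over by 20nM CYP1A2 for 60 min at room temperature after NADPH regeneration addition, following 10 min compound preincubation. Normalization used 57 uM furafylline as full inhibition.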

[3] = NFAT Signaling Pathway (AID 444; active means well fitted curve in either direction with a large enough effect, not every such curve was filed as active;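 further: carbachol stimulus at about its EC50 of 1 µM final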); settings: Jurkat NFAT-bla M1, carbachol, beta-lactamase ratio, 5 h; at 7.69 µM (top of the series) unless noted
In short: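 Jurkat cells carrying an NFAT-driven β-lactamase reporter and co-transfected muscarinic M1 receptor were treated with compound plus carbachol (1 uM final, an EC50 level) for 5 h at 37 °C. CCF4 loading followed for 1 h at RT; 460/530 nm ratio gave %activity.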

[4] = target: Glucocorticoid receptor (Homo sapiens) (UniProt P04150); assay: GR-GFP Redistribution (AID 450;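 active means compounds whose dose series gives a full or clear partial fitted curve of increased nuclear translocation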; further: potency means the concentration at half of the fitted maximal effect); settings: U2OS GR-GFP nuclear translocation, laser cytometry, 2 h
Chain of Glucocorticoid receptor (Homo sapiens) (P04150 whole entry, looked up, the tested form may be a part): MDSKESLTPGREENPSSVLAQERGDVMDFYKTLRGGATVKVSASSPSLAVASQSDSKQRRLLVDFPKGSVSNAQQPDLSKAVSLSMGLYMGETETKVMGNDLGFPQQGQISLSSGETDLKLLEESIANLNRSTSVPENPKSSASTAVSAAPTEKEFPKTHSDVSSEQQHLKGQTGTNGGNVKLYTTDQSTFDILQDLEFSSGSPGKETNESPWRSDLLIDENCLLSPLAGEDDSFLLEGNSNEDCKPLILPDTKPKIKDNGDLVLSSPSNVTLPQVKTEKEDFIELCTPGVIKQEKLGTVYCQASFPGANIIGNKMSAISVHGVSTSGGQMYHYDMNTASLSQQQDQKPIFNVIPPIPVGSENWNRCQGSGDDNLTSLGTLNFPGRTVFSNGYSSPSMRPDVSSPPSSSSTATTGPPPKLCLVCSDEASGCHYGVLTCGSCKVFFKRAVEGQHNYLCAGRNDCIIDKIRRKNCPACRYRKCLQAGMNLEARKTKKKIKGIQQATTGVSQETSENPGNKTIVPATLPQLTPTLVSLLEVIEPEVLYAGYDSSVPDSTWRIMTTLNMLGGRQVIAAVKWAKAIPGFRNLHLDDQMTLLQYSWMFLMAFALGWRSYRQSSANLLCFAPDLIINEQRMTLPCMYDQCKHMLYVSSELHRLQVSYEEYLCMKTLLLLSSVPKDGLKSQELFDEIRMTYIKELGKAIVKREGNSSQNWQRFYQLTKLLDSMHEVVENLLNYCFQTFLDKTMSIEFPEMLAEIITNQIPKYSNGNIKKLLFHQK

[5] = target: Glucocorticoid receptor (Homo sapiens) (UniProt P04150); assay: GR-EFC Redistribution (AID 451; calls by dose curve; further: potency means the concentration at half of the fitted maximal effect); settings: CHO-K1 GR-EFC translocation, beta-gal luminescence, 2 h
In short: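 CHO-K1 cells stably expressing nuclear-localized β-gal enzyme acceptor and GR fused C-terminally to the enzyme donor fragment; ligand-driven nuclear translocation restores β-gal by complementation. Compounds titrated up to 46 uM final, 2 h at 37 °C; luminescence read.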

[6] = target: 3',5'-cyclic-AMP phosphodiesterase 4B (Homo sapiens) (UniProt Q07343); assay: qHTS Assay for Inhibitors of PDE-IV (AID 607; active means well fitted activation curve with a large enough effect in the main read-out, with a control signal flat, not every such curve was filed as active); settings: HEK293 ACTOne CNG channel cells, membrane potential fluorescence; series mostly up to 22.9 µM
Chain of 3',5'-cyclic-AMP phosphodiesterase 4B (Homo sapiens) (Q07343 whole entry, looked up): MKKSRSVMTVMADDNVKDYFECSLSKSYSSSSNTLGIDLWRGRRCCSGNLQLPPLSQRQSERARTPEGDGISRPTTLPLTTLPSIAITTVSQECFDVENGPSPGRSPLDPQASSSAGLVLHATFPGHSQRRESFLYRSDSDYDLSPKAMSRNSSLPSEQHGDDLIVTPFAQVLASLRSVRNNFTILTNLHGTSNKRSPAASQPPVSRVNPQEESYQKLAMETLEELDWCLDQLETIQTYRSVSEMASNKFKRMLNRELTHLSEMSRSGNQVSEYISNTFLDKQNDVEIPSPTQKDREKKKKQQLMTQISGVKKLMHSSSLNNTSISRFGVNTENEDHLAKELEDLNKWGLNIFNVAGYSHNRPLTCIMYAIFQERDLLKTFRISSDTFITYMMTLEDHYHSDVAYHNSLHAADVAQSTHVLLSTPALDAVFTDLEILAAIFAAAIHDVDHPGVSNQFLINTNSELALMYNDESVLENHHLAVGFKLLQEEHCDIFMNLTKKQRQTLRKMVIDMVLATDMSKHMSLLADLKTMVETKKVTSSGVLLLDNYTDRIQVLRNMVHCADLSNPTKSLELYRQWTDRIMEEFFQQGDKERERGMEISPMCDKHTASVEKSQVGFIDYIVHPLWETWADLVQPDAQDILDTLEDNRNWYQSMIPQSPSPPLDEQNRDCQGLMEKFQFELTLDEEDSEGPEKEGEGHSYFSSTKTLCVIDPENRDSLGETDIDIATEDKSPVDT
In short: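 ACTOne HEK293 cells carry a modified cAMP-gated CNG channel and express endogenous PDE4; plated 1000 cells/well, compounds up to 22.9 uM final. Membrane-potential dye fluorescence (ex 535/em 590) was read; parental cells received 10 uM forskolin + 100 uM RO 20-1724.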

[7] = target: Cytochrome P450 2C9 (Homo sapiens) (UniProt P11712); assay: qHTS Assay for Inhibitors and Substrates of Cytochrome P450 2C9 (AID 883); settings: recombinant CYP2C9, luciferin-H luminescence, 60 min; series mostly up to 57.1 µM; further: potency means the concentration at half of the fitted maximal effect; nearly all actives have a fitted effect of over 60% in size
Chain of Cytochrome P450 2C9 (Homo sapiens) (P11712 whole entry, looked up): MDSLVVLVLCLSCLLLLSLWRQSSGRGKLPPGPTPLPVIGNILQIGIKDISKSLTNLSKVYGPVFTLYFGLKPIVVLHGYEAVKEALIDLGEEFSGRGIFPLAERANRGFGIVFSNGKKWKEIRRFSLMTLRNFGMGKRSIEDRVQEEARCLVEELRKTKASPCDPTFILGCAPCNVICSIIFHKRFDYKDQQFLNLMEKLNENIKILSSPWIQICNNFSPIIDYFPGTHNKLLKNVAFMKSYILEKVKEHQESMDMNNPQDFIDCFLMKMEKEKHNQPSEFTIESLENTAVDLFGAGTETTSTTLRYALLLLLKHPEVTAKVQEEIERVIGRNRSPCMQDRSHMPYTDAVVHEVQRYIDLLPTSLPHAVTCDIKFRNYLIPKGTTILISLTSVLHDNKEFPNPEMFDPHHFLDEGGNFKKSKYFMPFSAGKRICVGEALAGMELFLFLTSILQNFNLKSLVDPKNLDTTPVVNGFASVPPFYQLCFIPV
In short: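 A luminogenic readout tracked human CYP2C9 (10nM) converting deoxyluciferin (100uM, at KM) in 25mM KPO4 during 60 min at 37C with regenerated NADPH. Values normalized to 57uM sulphaphenazole as complete inhibition.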

[8] = target: Cytochrome P450 3A4 (Homo sapiens) (UniProt P08684); assay: qHTS Assay for Inhibitors and Substrates of Cytochrome P450 3A4 (AID 884); settings: recombinant CYP3A4, Luciferin-PPXE luminescence; series mostly up to 57.1 µM; further: potency means the concentration at half of the fitted maximal effect; nearly all actives have a fitted effect of over 50% in size
Chain of Cytochrome P450 3A4 (Homo sapiens) (P08684 whole entry, looked up): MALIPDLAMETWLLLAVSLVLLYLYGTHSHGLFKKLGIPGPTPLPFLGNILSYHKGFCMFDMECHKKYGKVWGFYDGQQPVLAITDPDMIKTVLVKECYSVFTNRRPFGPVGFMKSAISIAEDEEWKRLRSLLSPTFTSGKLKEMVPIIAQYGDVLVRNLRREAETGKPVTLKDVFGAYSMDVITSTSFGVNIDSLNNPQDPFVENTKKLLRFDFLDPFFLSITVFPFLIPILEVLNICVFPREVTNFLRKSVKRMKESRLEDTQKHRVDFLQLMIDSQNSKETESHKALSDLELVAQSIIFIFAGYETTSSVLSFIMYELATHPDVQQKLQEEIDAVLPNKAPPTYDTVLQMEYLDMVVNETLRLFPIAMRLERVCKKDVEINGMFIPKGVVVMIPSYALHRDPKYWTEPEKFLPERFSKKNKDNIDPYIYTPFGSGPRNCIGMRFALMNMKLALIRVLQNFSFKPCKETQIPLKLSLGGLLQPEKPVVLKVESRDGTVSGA
In short: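 Luminescent readout of luciferin produced by CYP3A4 (20 nM) dealkylation of Luciferin-PPXE, 25 uM (its KM). NADPH-driven reaction ran 60 min at RT after 10 min compound preincubation; data scaled to 57 uM ketoconazole as 100% inhibition.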

[9] = target: Cytochrome P450 3A4 (Homo sapiens) (UniProt P08684); assay: qHTS Assay for Activators of Cytochrome P450 3A4 (AID 885); settings: recombinant CYP3A4, Luciferin-PPXE luminescence, 60 min; series mostly up to 57.1 µM; further: nearly all actives have a fitted effect of over 65% in size
In short: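 CYP3A4 activity: Luciferin-PPXE O-dealkylation, 25uM substrate, 200mM KPO4, RT throughout. Read-out is luciferase luminescence; higher values reflect activation.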

[10] = target: Cytochrome P450 2C19 (Homo sapiens) (UniProt P33261); assay: qHTS Assay for Inhibitors and Substrates of Cytochrome P450 2C19 (AID 899); settings: recombinant CYP2C19, luciferin-H EGE luminescence; series mostly up to 57.1 µM; further: potency means the concentration at half of the fitted maximal effect; nearly all actives have a fitted effect of over 60% in size
In short: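 NADPH-dependent conversion of Luciferin-H EGE (10uM, at KM) by 5nM enzyme in 50mM KPO4, 60 min at 37C following 10 min compound preincubation. Stopped with luciferin detection buffer; luminescence read after 20 min.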

[11] = target: Dual specificity protein kinase CLK4 (Homo sapiens) (UniProt Q9HAZ1); assay: qHTS Assay for Inhibitors of CDC-like Kinase 4 (Kinase-Glo Assay) (AID 1770); settings: recombinant Clk4, Kinase-Glo ATP depletion luminescence; series mostly up to 66.7 µM; further: nearly all actives have a fitted effect of over 65% in size
Chain of Dual specificity protein kinase CLK4 (Homo sapiens) (Q9HAZ1 whole entry, looked up): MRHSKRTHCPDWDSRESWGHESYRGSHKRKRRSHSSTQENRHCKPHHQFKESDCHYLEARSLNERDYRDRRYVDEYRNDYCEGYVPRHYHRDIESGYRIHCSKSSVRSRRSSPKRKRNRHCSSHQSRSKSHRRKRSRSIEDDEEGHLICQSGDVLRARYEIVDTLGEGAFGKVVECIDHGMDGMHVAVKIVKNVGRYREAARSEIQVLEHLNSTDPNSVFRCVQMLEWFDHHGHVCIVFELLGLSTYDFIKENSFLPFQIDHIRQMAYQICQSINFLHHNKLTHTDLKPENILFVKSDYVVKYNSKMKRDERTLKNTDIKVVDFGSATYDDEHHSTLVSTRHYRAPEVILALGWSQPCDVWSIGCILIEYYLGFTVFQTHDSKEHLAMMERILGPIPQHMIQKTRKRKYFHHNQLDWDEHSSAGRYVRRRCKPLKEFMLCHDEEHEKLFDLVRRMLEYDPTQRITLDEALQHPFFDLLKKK
In short: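 25 nM Clk4 with 100 uM RS repeat peptide and 1 uM ATP (final) in Tris pH7.5, 10 mM MgCl2, 4.5 h at room temperature. Remaining ATP measured by Kinase-Glo luciferase luminescence.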

[12] = target: Dual specificity protein kinase CLK4 (Homo sapiens) (UniProt Q9HAZ1); assay: qHTS Assay for Inhibitors of CDC-like Kinase 4 (ADP-Glo Assay) (AID 1771); settings: recombinant CLK4, ADP-Glo luminescence; series mostly up to 80 µM; further: nearly all actives have a fitted effect of over 70% in size
In short: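 ADP production was read by ADP-Glo luminescence after residual ATP depletion, following 1 h room-temperature reaction of 25 nM Clk4, 1 uM ATP and 100 uM RS peptide with MgCl2, EGTA, DTT and Triton X-100.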

[13] = target: Dual specificity protein kinase CLK4 (Homo sapiens) (UniProt Q9HAZ1); assay: qHTS Assay for Inhibitors of CDC-like Kinase 4 (ADP-FP Assay) (AID 1795); settings: Transcreener ADP fluorescence polarization; series mostly up to 50 µM;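 further: recombinant human CLK4 phosphorylating RS repeat peptide at 1 µM ATP; nearly all actives have a fitted effect of over 60% in size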
In short: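 Recombinant Clk4 (6.25 nM) phosphorylated 100 uM RS repeat peptide with 1 uM ATP in 25 mM Tris pH 7.5, 10 mM MgCl2, 0.5 mM EGTA, 2.5 mM DTT, 0.01% Triton X-100 for 1 h. ADP was detected by Transcreener ADP2 competitive fluorescence polarization after 30 min at room temperature.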

[14] = target: Ubiquitin carboxyl-terminal hydrolase 1 (Homo sapiens) (UniProt O94782); assay: Inhibitors of USP1/UAF1: Pilot qHTS (AID 504865); settings: purified USP1/UAF1, Ub-rhodamine cleavage fluorescence; series mostly up to 54.9 µM;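 further: rhodamine fluorescence freed from ubiquitin-rhodamine substrate followed over time; top concentration of the series differs between compounds; nearly all actives have a fitted effect of over 35% in size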
Chain of Ubiquitin carboxyl-terminal hydrolase 1 (Homo sapiens) (O94782 whole entry, looked up): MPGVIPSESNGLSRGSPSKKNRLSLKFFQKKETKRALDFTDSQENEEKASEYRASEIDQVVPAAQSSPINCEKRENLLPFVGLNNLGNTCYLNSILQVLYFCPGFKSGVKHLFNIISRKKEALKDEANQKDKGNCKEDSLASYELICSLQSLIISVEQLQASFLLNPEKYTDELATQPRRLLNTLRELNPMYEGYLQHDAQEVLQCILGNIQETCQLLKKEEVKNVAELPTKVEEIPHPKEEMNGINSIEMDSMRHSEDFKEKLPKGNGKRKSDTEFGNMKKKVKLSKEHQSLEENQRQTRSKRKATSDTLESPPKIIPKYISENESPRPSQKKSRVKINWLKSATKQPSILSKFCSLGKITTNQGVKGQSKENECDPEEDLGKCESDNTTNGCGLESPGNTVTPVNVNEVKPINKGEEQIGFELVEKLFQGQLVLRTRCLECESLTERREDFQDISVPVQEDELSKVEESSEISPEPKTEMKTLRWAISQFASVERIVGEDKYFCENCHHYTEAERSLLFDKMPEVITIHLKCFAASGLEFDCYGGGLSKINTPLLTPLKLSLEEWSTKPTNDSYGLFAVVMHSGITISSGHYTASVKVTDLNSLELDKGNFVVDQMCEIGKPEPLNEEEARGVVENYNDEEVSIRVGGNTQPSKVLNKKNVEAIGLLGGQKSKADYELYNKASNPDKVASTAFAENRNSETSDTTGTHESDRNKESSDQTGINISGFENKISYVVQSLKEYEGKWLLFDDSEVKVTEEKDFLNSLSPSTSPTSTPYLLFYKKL
In short: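 USP1/UAF1 complex at 1 nM preincubated 15 min at room temperature with compound, then Ub-Rho substrate added at 150 nM final. Fluorescence (480/540 nm) read kinetically in 50 mM HEPES pH 7.8, 0.5 mM EDTA, 1 mM TCEP, 0.1 mg/ml BSA, 0.01% Tween-20.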

[15] = Primary qHTS for small molecule stabilizers of the endoplasmic reticulum resident proteome: Secreted ER Calcium Modulated Protein (SERCaMP) assay (AID 1508630); settings: SH-SY5Y GLuc-SERCaMP (Gaussia luciferase released on ER calcium loss) secretion, thapsigargin, luminescence; series mostly up to 38.4 µM
In short: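 The SH-SY5Y reporter protocol was run at 3 concentrations up to 38.3 uM (primary) or 11 concentrations (follow-up): 16 h compound, 100 nM thapsigargin for 4 h, then extracellular luciferase luminescence.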

[16] = Stat Signaling Pathway (AID 446; active means well fitted curve in either direction with a large enough effect, not every such curve was filed as active;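 further: ME-180 cervical cancer cells given 40 pM IL-6 alongside compound; SIE-controlled beta-lactamase reporter measured as 460/530 nm FRET emission ratio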); settings: ME-180 SIE beta-lactamase reporter, IL-6 stimulated, 5 h; at 7.69 µM (top of the series) unless noted
In short: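 Compound effects on IL-6-induced STAT reporter activity were measured in ME-180 cells. After overnight culture, cells were co-treated with 40 pM IL-6 for 5 hrs before beta-lactamase substrate loading at room temperature.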

[17] = target: Mitogen-activated protein kinase 10 (Mus musculus) (UniProt Q61831); assay: JNK3 AlphaScreen Assay (AID 530; active means well fitted curve in either direction with a large enough effect, not every such curve was filed as active;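 further: kinase came from lysate of stimulated human HepG2 cells; signal reports phosphorylation of biotinylated GST-cJun 1-79 at Ser73 with 10 µM ATP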); settings: JNK3 lysate, c-Jun phosphorylation; series mostly up to 57.1 µM
In short: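 Phosphorylation of biotinylated GST-cJun(1-79) at Ser73 is measured by AlphaScreen proximity luminescence. Enzyme is JNK3 in HepG2 lysates activated with interleukin-1beta and tumor necrosis factor alpha; ATP is 10 uM final.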

[18] = qHTS Assay for Identification of Small Molecule Agonists for Hypoxia Response Element Signaling Pathway (AID 914; active means well fitted activation curve with a large enough effect in the signal ratio, with a control signal flat, not every such curve was filed as active; the % refers to the signal ratio; further: potency means the concentration at half of the fitted maximal effect); settings: ME-180 (cervical carcinoma) HRE-bla reporter, beta-lactamase ratio, CoCl2, 17 h; activation: stronger effect = higher value
In short: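 In Opti-MEM containing 0.5% dialyzed FBS and 10 mM HEPES, ME-180 HRE-bla cells received a compound titration and EC50 CoCl2. They were incubated 17 hours, then CCF4-loaded 2.5 hours at room temperature before ratio reading.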

Row | SMILES | Potency [1] [µM] | Potency [2] | activity change, negative = inhibition [3] [%] | Potency [4] [µM] | Potency [5] [µM] | Potency [6] | Potency [7] | Potency [8] | Potency [9] | Potency [10] | Potency [11] | Potency [12] | Potency [13] | Potency [14] | outcome [15] | activity, negative = inhibition [16] | Potency [17] | Potency [18]
1 | COc1ccccc1CCn1c(=O)c(-c2cn(C)c3ccccc23)nc2cncnc21 | > 11.4 | 1.26 µM (active) | 19 | > 9.22 | > 46 | inactive | 0.316 µM (active) | 2.51 µM (active) | inactive | 0.316 µM (active) | inactive | inactive | inactive | inactive | inactive |  |  | 
2 | O=c1c(-c2ccc(F)cc2)nc2cnc(N3CCOCC3)nc2n1Cc1ccc(F)cc1 | > 11.4 | 20 µM (active) |  | > 9.22 | > 46 | inactive |  |  |  |  | inactive | inactive | inactive | inactive | inactive | 105% [activator] (active) | inactive | 0.398 µM (active)
3 | COc1cccc(Cn2c(=O)c(-c3cccs3)nc3cnc(OC)nc32)c1 | > 11.4 | 3.16 µM (active) | 25.8 | > 9.22 |  |  | 3.16 µM (active) | 3.98 µM (active) | inactive |  | inactive | inactive | inactive | inactive | inactive |  |  | 
